# Assay results reported in article PMC13494018.
# Unmarked numbers belong to inactive results. How the calls were made is not given here.
# B1: design_605_6ebdab39-eaab-4492-afcb-164e20c3b25e_2341_dldesign_0_cycle1_af2pred (protein)
# chain: LTDEELKEIAKKVAEEAGEKALKLLREGKSIMEAADAADELVKTVEFLPQEYFLYAAKLAAEKVAEAGREVIEERKREEA
# B2: design_605_6ebdab39-eaab-4492-afcb-164e20c3b25e_2056_dldesign_0_cycle1_af2pred (protein)
# chain: MKEELLKISEESHQAAAEAQFLAAKNPSVKPLAEEAKKHAKKSIEAAKEGDLEKAKEHYKKVLELKEKAKKE
# B3: design_605_6ebdab39-eaab-4492-afcb-164e20c3b25e_2348_dldesign_0_cycle1_af2pred (protein)
# chain: DPALEEAKKHAEELAAKLSPDLAKEFKEFADFVLANAEKVITANKDNPEKRKEAGEQAKKVISSAAEAAIKLDK
# B4: design_605_6ebdab39-eaab-4492-afcb-164e20c3b25e_2390_dldesign_0_cycle1_af2pred (protein)
# chain: AAEKLKEKVEKIKKEAEEKAKKAKTKEEAAKIYREGAEKIRKLATEALKKDPSVEPAVKYGSKVAAELREKAAELDVLANRE
# B5: design_605_6ebdab39-eaab-4492-afcb-164e20c3b25e_1965_dldesign_0_cycle1_af2pred (protein)
# chain: VAKSYAEAAKDYTAATEAFTTAATLGADAGVATAKAKLDPGLASIVSTTIKANDAAARAAGAKRWAKRAEKYKAAAEKAAA
# B6: design_605_6ebdab39-eaab-4492-afcb-164e20c3b25e_778_dldesign_0_cycle1_af2pred (protein)
# chain: EVKELIKKAKELIEKAEKLTKSGEKLEEGEKAAEEAKKVVEEAKKVAKDSTPEEKFAVAEALAELRNVEREIKKAKEEK
# B7: design_605_6ebdab39-eaab-4492-afcb-164e20c3b25e_2126_dldesign_0_cycle1_af2pred (protein)
# chain: DELEKYKKEAKEAAKEAIKEAKELGKLIGDEKWAKANQEKIKKIEEKAQKSKDAEVAKKYAEELKKAKEKLKKIKKRAKEALE
# B8: design_605_6ebdab39-eaab-4492-afcb-164e20c3b25e_2299_dldesign_0_cycle1_af2pred (protein)
# chain: ELEELKKKHEAYEEYLKAIAYYEQSKLSKSLAEEAKQKAAEHINKANKLLGKEELSLEEAVKEAEKLDENASEIVKKLVETKKKIEEL
# B9: design_605_6ebdab39-eaab-4492-afcb-164e20c3b25e_1516_dldesign_0_cycle1_af2pred (protein)
# chain: EKEKEAKEIIEKARKALKEARKKLKAKGATPEQAKKMQEARELAAEADYLAKKDPKKGKEIAEKAIELAKKAAE
# B10: design_605_6ebdab39-eaab-4492-afcb-164e20c3b25e_1941_dldesign_0_cycle1_af2pred (protein)
# chain: AAAEEKAAEEEMKKLGEKNVEKVKKAAKKGAEEAEKAVKEAFKDFEKAAKTPASINVGQKAREEMLGIAAEARIKE
# B11: design_605_6ebdab39-eaab-4492-afcb-164e20c3b25e_1493_dldesign_0_cycle1_af2pred (protein)
# chain: TIEKNVALAEKLAERAKEVAKKAAADPNKKEAAKLAKKAAELAKEAAALAKEGKIAEGAKKMHEARELLAEAEHLLRK
# B12: design_605_6ebdab39-eaab-4492-afcb-164e20c3b25e_1459_dldesign_0_cycle1_af2pred (protein)
# chain: AAEEARKKKLEEFAKKAKEAAKKFSPEYAKKAKEAAKLYEQGKTATPAEAAALAQKARQLLAEAEYEDKK
# B13: design_605_6ebdab39-eaab-4492-afcb-164e20c3b25e_799_dldesign_0_cycle1_af2pred (protein)
# chain: GEKEKLKKEAEELEKKAKELEKKAEEKFKKNIKKGSKALSYVEQAKNAAKVAKKYAEEGKVEEAKKALEKAKEYLKKAKEYVEE
# B14: design_605_6ebdab39-eaab-4492-afcb-164e20c3b25e_1054_dldesign_0_cycle1_af2pred (protein)
# chain: DVTEKAKKAAEEALKADAETAAKLLSEAAKLAVEAGDSEGMHIIRQAISEMDFAGKKEGAAKARAAAAAAVRARQAALAA
# B15: design_605_6ebdab39-eaab-4492-afcb-164e20c3b25e_1749_dldesign_0_cycle1_af2pred (protein)
# chain: MTPEELRKAEVEALIKKASEAMGEARFYANYAKLTGDKEAAKKAAEAAKKAIEYLTAAAALSTDPAVKARAKAAAERAKKLAKEALE
# B16: design_605_6ebdab39-eaab-4492-afcb-164e20c3b25e_1926_dldesign_0_cycle1_af2pred (protein)
# chain: SPAEERRAKATAYAARVAKEDPEFALELIREAAKADPETATEVVKAMTEAATKAAAEVDPEKAKELKEKGEAILKEVEKA
# B17: design_605_6ebdab39-eaab-4492-afcb-164e20c3b25e_883_dldesign_0_cycle1_af2pred (protein)
# chain: DAEIQAILEQAKKALKAAKESLEKGKKYEEEGKKNLAEAYYEHAIHNAEQAIKLAEQNIAAGGKPEEAQKIKDEAKKVKEEAKG
# B18: design_605_6ebdab39-eaab-4492-afcb-164e20c3b25e_858_dldesign_0_cycle1_af2pred (protein)
# chain: ALEEFKKLLQKLIDLTAAVPEAAKAREELENGTPREALKAAIKAAKAKAAADPSVAPELEKLVHELSQAAAEAELELKK
# B19: design_605_6ebdab39-eaab-4492-afcb-164e20c3b25e_1415_dldesign_0_cycle1_af2pred (protein)
# chain: AAKLEAKMKAMDMAVEAGEADAEDEEKGKEKLEELKKMVEEIAKEIGEEAGESAWRIAMDVYEHTVKMKK
# B20: design_605_6ebdab39-eaab-4492-afcb-164e20c3b25e_2465_dldesign_0_cycle1_af2pred (protein)
# chain: AKKLQEAADEANKAFALLAKAAKAHPEIKEEALAAKKAALTMLEGKNAKEAAKAAKEKLKAAAQKAPEVAAEMAAAMKAVDKMLEL
# B21: design_605_6ebdab39-eaab-4492-afcb-164e20c3b25e_1408_dldesign_0_cycle1_af2pred (protein)
# chain: AEEEEKIKKKAKEIVDTIVKAAKEGLEKARKTAAELAKKYGMKTEDAALVRSLAVKTAKEGGKYYEDAVEAAVEGIKE
# B22: design_605_6ebdab39-eaab-4492-afcb-164e20c3b25e_1473_dldesign_0_cycle1_af2pred (protein)
# chain: AKEILDAQMKILDAANEAEKVDPELGKEIREKYKKVAEEGKKLSPEEALKALKAMAEEAEKKAKEAKKEAEKKKLE
# B23: design_605_6ebdab39-eaab-4492-afcb-164e20c3b25e_904_dldesign_0_cycle1_af2pred (protein)
# chain: AEAEKKAKEGKEKMEAGKKKLAEAKKTGSAELAKEAAKLFKEAGKLFAAVPEQQANAAEAAKLAHEAYELAAEARAK
# B24: design_605_6ebdab39-eaab-4492-afcb-164e20c3b25e_1733_dldesign_0_cycle1_af2pred (protein)
# chain: AAEKGKNLAESVKLFSEQALENGKKLGAEALKEAAKRIKKRGDKAVTTIAKDPSAAPYAKEAEAITKDYIKKAEEAAKKAK
# B25: design_605_6ebdab39-eaab-4492-afcb-164e20c3b25e_1234_dldesign_0_cycle1_af2pred (protein)
# chain: SGVKETAIEVAEDAKKAAEEAEKLAKEKPEFAKELKKVAEKAKKAAKKALEGAKKSEEEARKATAEAATALALAENVIDTVKLA
# B26: design_605_6ebdab39-eaab-4492-afcb-164e20c3b25e_2228_dldesign_0_cycle1_af2pred (protein)
# chain: SALAERARALRAAARAEAAADPENAAAIARAGARELRALYRENRDRITPEERATISAAAADLYELAAEAEAE
# B27: design_605_6ebdab39-eaab-4492-afcb-164e20c3b25e_2187_dldesign_0_cycle1_af2pred (protein)
# chain: SAAKEEAKKEAEKLKEKVKKLKKELEENKDNKEKAKKIAKEAREVIREARELGKKYASFKEVHKELSEAAAEAAEVRAEADLYAS
# B28: design_605_6ebdab39-eaab-4492-afcb-164e20c3b25e_1042_dldesign_0_cycle1_af2pred (protein)
# chain: ELEKLAKKAEDAAAVLKNSKARAHALSAALQLEAGNKELAKKSATAAAAVLDANPDITPEEEKARDALKEIADWLA
# B29: design_605_6ebdab39-eaab-4492-afcb-164e20c3b25e_2479_dldesign_0_cycle1_af2pred (protein)
# chain: MKEASEAAAKAYEYMAEALYYGKKASEEAAKEAEKAAKEVKELLKKAREAAKEGKYEEAKKLAEEAYKLAKETYEKLKKELEKKKA
# B30: design_605_6ebdab39-eaab-4492-afcb-164e20c3b25e_1026_dldesign_0_cycle1_af2pred (protein)
# chain: AEKEETEEKAKEVLKKAEEAAEKILKKDPKKAQEVYRIIFLGESKRLAGDYEEALKLYEEALKKAEELNKEL
# B31: design_605_6ebdab39-eaab-4492-afcb-164e20c3b25e_1481_dldesign_0_cycle1_af2pred (protein)
# chain: SEVEEAIKKIKDTAAKATAAAIAAAAVDPTLGANVAADGQAKLTELAWEYSKKYPEHKEEIEKTRKEERKAMRDAVGAAIAAVA
# B32: design_605_6ebdab39-eaab-4492-afcb-164e20c3b25e_1884_dldesign_0_cycle1_af2pred (protein)
# chain: NKKKEEAAKLAKESLAKAKEIADYAVANKDTINKAEATALATEAASYAAEALGYAAFAGKEEYEKMKKEFKEIREKMKAVLDAI
# B33: design_605_6ebdab39-eaab-4492-afcb-164e20c3b25e_2016_dldesign_0_cycle1_af2pred (protein)
# chain: KAEEEAKKAVEFLLALGKEHPAGAEYAEKAAKAIENGEDIGTAMAYAWAAGQAVGDAALADKAMDKVAEAHMARK
# B34: design_605_6ebdab39-eaab-4492-afcb-164e20c3b25e_2239_dldesign_0_cycle1_af2pred (protein)
# chain: GEKEKYAEEIKKIAKELKALGTPEGEKGAKVAERLSKQAKKTKKAEHAKGYLDIAKDIEKQAKALIAAKQ
# B35: design_605_6ebdab39-eaab-4492-afcb-164e20c3b25e_1027_dldesign_0_cycle1_af2pred (protein)
# chain: ALEEAKKKIEEAEKRASKRLDEVAAKVSPEEAKKLEEAKKELKEKTEKAKKLSPEEAIKLAAEAAAKAYEAAAEARAKE
# B36: design_605_6ebdab39-eaab-4492-afcb-164e20c3b25e_1133_dldesign_0_cycle1_af2pred (protein)
# chain: NAAEIAAAKAALAEARAAFEAAGAALVAADPSYAPQVAKALARIDKLEADGKANPALAAEYYQLATDIAEDQAANAKKLLAAIT
# B37: design_605_6ebdab39-eaab-4492-afcb-164e20c3b25e_2478_dldesign_0_cycle1_af2pred (protein)
# chain: SAAAEAARKAEAKKAADEYYAKGEEYYQKALDDPKNAKKYLQKAYSYYLLAAQAYEIAGDKEKAKEAEEKADKAAEA
# B38: design_605_6ebdab39-eaab-4492-afcb-164e20c3b25e_1837_dldesign_0_cycle1_af2pred (protein)
# chain: MDKEKIKKKLYKELSEAAKKGAMAVFDVVDKAYDEGTAELAKEAAEEVAKETTPEEAKAMRAGARYLEAATA
# Biological target: VTCN1, Q7Z7D3
# Sequence (Q7Z7D3 whole entry): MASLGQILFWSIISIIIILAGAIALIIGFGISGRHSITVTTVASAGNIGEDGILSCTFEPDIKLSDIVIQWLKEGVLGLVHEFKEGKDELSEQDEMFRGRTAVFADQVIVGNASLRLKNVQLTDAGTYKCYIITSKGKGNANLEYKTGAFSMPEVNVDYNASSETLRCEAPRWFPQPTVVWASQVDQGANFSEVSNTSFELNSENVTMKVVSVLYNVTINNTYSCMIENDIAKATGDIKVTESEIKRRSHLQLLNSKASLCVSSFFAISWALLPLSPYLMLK
row,Binder,binding in a display sort
1,B1,not found
2,B2,not found
3,B3,not found
4,B4,not found
5,B5,not found
6,B6,not found
7,B7,not found
8,B8,not found
9,B9,not found
10,B10,not found
11,B11,not found
12,B12,not found
13,B13,not found
14,B14,not found
15,B15,not found
16,B16,not found
17,B17,not found
18,B18,not found
19,B19,not found

row,Binder,binding in a display sort
1,B20,not found
2,B21,not found
3,B22,not found
4,B23,not found
5,B24,not found
6,B25,not found
7,B26,not found
8,B27,not found
9,B28,not found
10,B29,not found
11,B30,not found
12,B31,not found
13,B32,not found
14,B33,not found
15,B34,not found
16,B35,not found
17,B36,not found
18,B37,not found
19,B38,not found
